This note sets out measurements from PubChem BioAssay (NCI).

This assay in a line: NCI Yeast Anticancer Drug Screen. Data for the rad50EPP+ strain (AID 151).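 Note: 0% = growth of vehicle-treated control cultures.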 The following applies: S. cerevisiae rad50 mutant strain, stronger effect = higher value. On the procedure:
Growth inhibition of yeast strains with defined genetic alterations is measured as a screen for potential anti-cancer activity. Selected strains with alterations in DNA damage repair or cell cycle control were exposed to compounds and growth inhibition was measured relative to vehicle treated controls. The strain used in this assay is rad50EPP+

The panel holds about 79,000 compounds, 15% with a hit somewhere; the sample as a whole holds those more often. Unmarked numbers belong to inactive results. Active and inactive are the calls of the source. Cut-off read from the data, not from the text of the source: active = growth inhibition above about 70%; inactive = the rest.

Take `Cc1cc(S(=O)(=O)/N=C(/NN)NNc2cccc(C(F)(F)F)n2)c(S)cc1Cl`: the growth inhibition is -8% (at 1.2 µM); -24% (at 3.7 µM); -28% (at 11.0 µM); -52% (at 33.0 µM); -50% (at 100.0 µM).

`CCCCCCCCNC(=O)C1=C(C)NC(C)=C(C(=O)NCCCCCCCC)C1`: the growth inhibition was 0% (at 1.2 µM); -1% (at 3.7 µM); 2% (at 11.0 µM); 11% (at 33.0 µM); 25% (at 100.0 µM).

As to `CCN(CC)CCNc1ccc([N+](=O)[O-])c2nc3ccc(OC)cc3c(N)c12`, the growth inhibition reads like this: (at 1.2 µM) 11%; (at 3.7 µM) 7%; (at 11.0 µM) 30%; (at 33.0 µM) 69%; (at 100.0 µM) 79% (active).

Consider `COc1ccc2ccc3ccccc3c2c1C=O`, for which the growth inhibition (at 1.2 µM) is 0%; the growth inhibition (at 3.7 µM) is 2%; the growth inhibition (at 11.0 µM) was 3%; the growth inhibition (at 33.0 µM) was 8%; the growth inhibition (at 100.0 µM) was 25%.

As to `CC[n+]1ccc2c(C)c3[nH]c4ccc(O)cc4c3c(C)c2c1`, the growth inhibition (at 1.2 µM) is 16%; the growth inhibition (at 3.7 µM) was 34%; the growth inhibition (at 11.0 µM) is 64%; the growth inhibition (at 33.0 µM) was 85% (active); the growth inhibition (at 100.0 µM) is 90% (active).

Regarding `CC(C)NC(=O)OCc1c(COC(=O)NC(C)C)c(-c2ccc(Cl)c(Cl)c2)n2c1CCC2`, the growth inhibition is -23% (at 1.2 µM); -18% (at 3.7 µM); -5% (at 11.0 µM); -18% (at 33.0 µM); -4% (at 100.0 µM).

In the case of `Cc1ccc(N)c(S)c1`, the growth inhibition is, setting by setting: (at 1.2 µM) -49%; (at 3.7 µM) -39%; (at 11.0 µM) 76% (active); (at 33.0 µM) 95% (active); (at 100.0 µM) 91% (active).

For `CN(CCc1ccccn1)c1ccc2c(c1)Cc1ccccc1-2`, the growth inhibition runs as follows: (at 1.2 µM) 29%; (at 3.7 µM) 68%; (at 11.0 µM) 91% (active); (at 33.0 µM) 89% (active); (at 100.0 µM) 88% (active).
